Results filed as inconclusive are left out. Activity calls are given as the source filed them. The call rests on the fitted dose curve; in most records, active means well fitted curve in the direction sought with a large enough effect; inconclusive means small, poorly fitted or top-dose-only effect, or another doubt; inactive means no such curve, though single readings can be large; an effect the other way counts as inactive or inconclusive.
Key:
[1] = Quantitative High-Throughput drug screen in 47 multiple myeloma cell lines against the NCATS MIPE library collection: ARD_JJKsccE7 cell viability assay (AID 1918929)
Summary of the method: (§1)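 We plated 500 myeloma cells per well, pinned in MIPE 4.0 compounds, and incubated for 48 hours at 37C. ATP was then quantified with CellTiter-Glo, with DMSO and media-only wells defining 100% and 0%.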

[2] = Quantitative High-Throughput drug screen in 47 multiple myeloma cell lines against the NCATS MIPE library collection: Karpas620_DSMZ cell viability assay (AID 1918959); further: nearly all actives have a fitted effect of over 30% in size
Summary of the method: as §1

[3] = Quantitative High-Throughput drug screen in 47 multiple myeloma cell lines against the NCATS MIPE library collection: KMM1_JCRB cell viability assay (AID 1918960); further: nearly all actives have a fitted effect of over 30% in size
Summary of the method: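 500 cells/well; MIPE 4.0 library pinned in; 48 h, 37 °C, 5% CO2; CellTiter-Glo ATP luminescence. Controls: DMSO = 100% viability, medium only = 0%.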

[4] = Quantitative High-Throughput drug screen in 47 multiple myeloma cell lines against the NCATS MIPE library collection: Karpas417_ECACC cell viability assay (AID 1918961); conditions: Karpas417 myeloma viability, CellTiter-Glo ATP luminescence, 48 h; viability (% of DMSO): at 45.8 µM (top of the series)
Summary of the method: (§2)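 Viability readout: CellTiter-Glo luminescence following 5 min room-temperature incubation with reagent. Prior exposure: 48 h, 37C, humidified 5% CO2, 500 cells per well.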

[5] = Quantitative High-Throughput drug screen in 47 multiple myeloma cell lines against the NCATS MIPE library collection: KHM11_PLB cell viability assay (AID 1918962); further: nearly all actives have a fitted effect of over 35% in size
Summary of the method: as §1

[6] = Quantitative High-Throughput drug screen in 47 multiple myeloma cell lines against the NCATS MIPE library collection: JIM3_ECACC cell viability assay (AID 1918963; further: nearly all actives have a fitted effect of over 35% in size)
Summary of the method: as §1

[7] = Quantitative High-Throughput drug screen in 47 multiple myeloma cell lines against the NCATS MIPE library collection: INA6_PLB cell viability assay (AID 1918965; further: nearly all actives have a fitted effect of over 55% in size)
Summary of the method: as §2

[8] = Quantitative High-Throughput drug screen in 47 multiple myeloma cell lines against the NCATS MIPE library collection: JJN3_DSMZ cell viability assay (AID 1918966; further: nearly all actives have a fitted effect of over 50% in size)
Summary of the method: as §1

[9] = Quantitative High-Throughput drug screen in 47 multiple myeloma cell lines against the NCATS MIPE library collection: H1112_PLB cell viability assay (AID 1918967; further: nearly all actives have a fitted effect of over 30% in size)
Summary of the method: as §1

[10] = Quantitative High-Throughput drug screen in 47 multiple myeloma cell lines against the NCATS MIPE library collection: JIM1_ECACC cell viability assay (AID 1918964)
Summary of the method: as §1

Measured: Potency
Potency means the concentration at half of the fitted maximal effect.

COc1cccc2c1C(=O)c1c(O)c3c(c(O)c1C2=O)C[C@@](O)(C(=O)CO)C[C@@H]3O[C@H]1C[C@H](N)[C@H](OC2CCCCO2)[C@H](C)O1 (stereo not given in full)
active: [5] 2090 nM | [6] 3720 nM | [7] 469 nM | [8] 1870 nM | [9] 1480 nM
inactive: [1] | [2] | [3] | [4]

CC(=O)ON=C1C(c2c(O)[nH]c3cc(Br)ccc23)=Nc2ccccc21
active: [1] 5260 nM | [2] 4690 nM | [3] 5900 nM | [4] 5260 nM | [5] 13200 nM | [6] 2960 nM | [7] 935 nM | [8] 20900 nM

CC(=O)[C@]1(O)Cc2c(O)c3c(c(O)c2[C@@H](O[C@H]2C[C@H](N)[C@@H](O)[C@H](C)O2)C1)C(=O)c1ccccc1C3=O
active: [1] 3320 nM | [2] 2090 nM | [3] 2350 nM | [4] 2350 nM | [5] 296 nM | [6] 264 nM | [10] 1180 nM | [7] 93.5 nM | [8] 209 nM | [9] 187 nM

OCCNC1CCCc2c1[nH]c1ccc(-c3ccccc3)cc21 (stereo not given)
active: [1] 26400 nM | [2] 23500 nM | [3] 18700 nM | [4] 10500 nM | [5] 9350 nM | [6] 18700 nM | [7] 7430 nM | [8] 23500 nM | [9] 20900 nM

CN(C)c1ccc(C(=O)NCCCCCCC(=O)NO)cc1
active: [1] 332 nM | [2] 743 nM | [3] 105 nM | [4] 132 nM | [5] 1660 nM | [6] 2960 nM | [10] 93.5 nM | [7] 166 nM | [8] 1050 nM | [9] 1870 nM

N#Cc1cc(NC(=O)Nc2nnc(-c3ccncc3)s2)ccc1-c1cn[nH]c1
not listed: [8]
inactive: all other assays above

CCN(CC)Cc1ccc2cc(COC(=O)Nc3ccc(C(=O)NO)cc3)ccc2c1
active: [1] 662 nM | [2] 833 nM | [3] 469 nM | [4] 526 nM | [5] 1320 nM | [6] 1480 nM | [10] 469 nM | [7] 74.3 nM | [8] 833 nM | [9] 1180 nM

Nc1nc(N)c2nc(-c3cccc(O)c3)c(-c3cccc(O)c3)nc2n1
active: [1] 8330 nM | [2] 11800 nM | [3] 3720 nM | [4] 1320 nM | [5] 3320 nM | [6] 9350 nM | [7] 2350 nM | [8] 18700 nM | [9] 7430 nM

Cc1ccc2nc(NCCN)c3ncc(C)n3c2c1
active: [1] 9350 nM | [2] 11800 nM | [3] 7430 nM | [4] 8330 nM | [5] 2640 nM | [6] 8330 nM | [10] 3320 nM | [7] 5900 nM | [8] 1660 nM | [9] 4690 nM

C[C@H](NCc1ccc(OCc2cccc(F)c2)cc1)C(N)=O
active: [1] 5260 nM | [2] 3720 nM | [3] 6620 nM | [4] 2640 nM | [5] 1480 nM | [6] 2960 nM | [10] 3720 nM | [7] 1320 nM | [8] 8330 nM | [9] 5900 nM

O=C1CSC(=O)N1C(CCc1ccncc1)COc1ccc(-c2cccc([N+](=O)[O-])c2)cc1 (stereo not given)
inactive: [1] | [2] | [3] | [10]
active: [4] 46.9 nM | [5] 10500 nM | [7] 5900 nM | [8] 18700 nM | [9] 7430 nM

NC(=O)Nc1sc(-c2ccc(F)cc2)cc1C(N)=O
active: [1] 296 nM | [2] 1480 nM | [3] 209 nM | [4] 74.3 nM | [5] 833 nM | [6] 4690 nM | [10] 74.3 nM | [7] 332 nM | [8] 418 nM

Cc1cnc(Nc2ccc(N3CCN(C)CC3)cc2)nc1Nc1cccc(S(=O)(=O)NC(C)(C)C)c1
active: [1] 590 nM | [2] 3720 nM | [3] 1660 nM | [4] 372 nM | [5] 1870 nM | [6] 3720 nM | [10] 662 nM | [7] 418 nM | [8] 2960 nM | [9] 5900 nM

NC(=O)Nc1cc(-c2ccc(CN3CCOCC3)cc2)sc1C(N)=O
active: [1] 935 nM | [2] 6620 nM | [3] 4180 nM | [4] 83.3 nM | [5] 935 nM | [6] 4690 nM | [10] 1480 nM | [7] 1050 nM | [8] 1180 nM | [9] 5260 nM

CCc1cnn2c(NCc3ccc[n+]([O-])c3)cc(N3CCCC[C@@H]3CCO)nc12
active: [1] 23.5 nM | [2] 33.2 nM | [3] 14.8 nM | [4] 20.9 nM | [5] 18.7 nM | [6] 26.4 nM | [10] 14.8 nM | [7] 23.5 nM | [8] 11.8 nM | [9] 26.4 nM

NC(=O)N1CCC(CC(=O)N2CCC([C@H]3c4ncc(Br)cc4CCc4cc(Cl)cc(Br)c43)CC2)CC1
active: [1] 2090 nM | [2] 14800 nM | [3] 18700 nM | [4] 10500 nM | [5] 37.2 nM | [6] 18700 nM | [10] 5900 nM | [7] 7430 nM | [8] 16600 nM | [9] 10500 nM

COc1cc(O)c2c(c1)C1OC1C[C@H](O)[C@H](O)C(=O)C=CC[C@H](C)OC2=O (stereo not given in full)
active: [1] 5900 nM | [2] 2640 nM | [3] 4180 nM | [4] 469 nM | [5] 296 nM | [7] 2960 nM | [8] 5260 nM | [9] 5260 nM

COc1cccc2c1C(=O)c1c(O)c3c(c(O)c1C2=O)C[C@@](O)(C(C)=O)C[C@H]3O[C@H]1C[C@H](N)[C@H](O)[C@H](C)O1
active: [1] 235 nM | [2] 66.2 nM | [3] 74.3 nM | [4] 46.9 nM | [5] 235 nM | [6] 93.5 nM | [7] 33.2 nM | [8] 105 nM | [9] 209 nM

COc1cc(OC)cc(-c2ccc3ncc4ccc(=O)n(-c5ccc(N6CCNCC6)c(C(F)(F)F)c5)c4c3c2)c1
active: [1] 2640 nM | [2] 4690 nM | [3] 2960 nM | [4] 2350 nM | [5] 5900 nM | [6] 10500 nM | [10] 3720 nM | [7] 3720 nM | [8] 5900 nM | [9] 2090 nM

CN[C@H]1[C@@H](O)[C@@H]2O[C@@H]3O[C@H](C)CC(=O)[C@]3(O)O[C@@H]2[C@@H](NC)[C@H]1O
active: [1] 469 nM | [2] 743 nM | [3] 372 nM | [4] 469 nM | [5] 8330 nM | [6] 5260 nM | [10] 662 nM | [7] 2960 nM | [8] 105 nM | [9] 2640 nM

COc1cccc2c1C(=O)c1c(O)c3c(c(O)c1C2=O)C[C@@](O)(C(=O)CO)C[C@H]3O[C@H]1C[C@H](N)[C@H](O)[C@H](C)O1
active: [1] 2960 nM | [2] 1050 nM | [3] 1870 nM | [4] 1320 nM | [5] 332 nM | [6] 332 nM | [10] 1050 nM | [7] 118 nM | [8] 132 nM | [9] 372 nM

O=C1NC(O)CCN1[C@@H]1O[C@H](CO)[C@H](O)[C@H]1O (stereo not given in full)
not listed: [7] | [8] | [10]
inactive: all other assays above

COc1cc(C(=O)NC2CCN(C)CC2)ccc1Nc1ncc2c(n1)N(C1CCCC1)CCC(=O)N2C(C)C
active: [1] 18700 nM | [2] 23500 nM | [3] 16600 nM | [4] 13200 nM | [5] 14800 nM | [10] 5900 nM | [7] 3720 nM | [8] 8330 nM | [9] 23500 nM

COc1cc2c(cc1OC)[C@@H]1C(=O)c3ccc4c(c3O[C@@H]1CO2)C=CC(C)(C)O4
active: [1] 23.5 nM | [2] 33.2 nM | [3] 526 nM | [4] 209 nM | [5] 4180 nM | [6] 8330 nM | [10] 1180 nM | [7] 1 nM | [8] 9350 nM | [9] 29.6 nM

C[C@@]12C(=O)OC(=O)[C@@]1(C)C1CCC2O1
active: [1] 1660 nM | [2] 2960 nM | [3] 743 nM | [4] 2960 nM | [5] 2350 nM | [6] 1870 nM | [10] 662 nM | [7] 2640 nM | [8] 662 nM | [9] 3720 nM

COc1ccc(S(=O)(=O)Nc2cc(-c3c(O)ccc4ccccc34)c(O)c3ccccc23)cc1
active: [1] 5260 nM | [2] 1660 nM | [3] 8330 nM | [4] 1660 nM | [5] 14800 nM | [6] 9350 nM | [10] 3320 nM | [7] 2960 nM | [8] 8330 nM | [9] 9350 nM

CO[C@@H]1[C@@H](O)[C@H](O)[C@@H](n2c3c(Cl)cccc3c3c4c(c5c6cccc(Cl)c6[nH]c5c32)C(=O)NC4=O)O[C@@H]1CO
active: [1] 5260 nM | [2] 1480 nM | [3] 264 nM | [4] 1320 nM | [5] 1180 nM | [6] 1480 nM | [10] 526 nM | [7] 187 nM | [8] 9350 nM | [9] 418 nM

— PubChem BioAssay (NCATS)
